Consider 14 molecules from PubChem BioAssay (NCI).

The panel holds about 83,000 compounds, 20% with a hit somewhere; the sample as a whole holds those more often.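 Testing used 96-well plates and a 48-hour single-concentration exposure. Example: -40 means 40% of the starting cells died.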 Unmarked numbers belong to inactive results. Calls of active or inactive are those of the source. The calls were made as follows: active = growth percent below 10; inactive = the rest.

Among the test systems are NCI-H23 lung; NCI-H226 lung; NCI-H322M lung; HOP-62 NSCLC; NCI-H460 lung; HOP-92 NSCLC; NCI-H522 lung; A549/ATCC NSCLC; 786-0 renal; COLO 205 colon.
What all share (test): NCI-60 one-dose screen, 48 h (100 = growth as untreated, 0 = no growth, -100 = all killed)
Holding throughout (settings): 10 µM unless noted

As to `COc1ccc(/C=C/C(=O)C(CC2CCC2)C(=O)/C=C/c2ccc(OC)c(OC)c2)cc1OC`, the growth with NCI-H23 lung was 3.1% (active); in the test with NCI-H226 lung it was -0.278% (active); in the test with NCI-H322M lung it was 10.6%; in the test with HOP-62 NSCLC, -39% (active); with NCI-H460 lung, -30.3% (active); in the test on HOP-92 NSCLC, -5.24% (active). Besides, the growth is -38.2% (active) in the test on NCI-H522 lung, -47% (active) with A549/ATCC NSCLC, -44.6% (active) with 786-0 renal and -53.7% (active) in the test on COLO 205 colon.

In the case of `CNc1cccc2c1C(=O)c1cccc(N)c1C2=O`, the growth was 76.3% in the test with NCI-H23 lung; 82.4% with NCI-H226 lung; 75.3% with NCI-H322M lung; 89.3% in the test on HOP-62 NSCLC; 52.4% in the test with NCI-H460 lung; 20.5% in the test with HOP-92 NSCLC. Besides, the growth was 62.3% in the test on NCI-H522 lung, 59.8% in the test on A549/ATCC NSCLC, 38% in the test on 786-0 renal and 7.33% (active) with COLO 205 colon.

For the molecule `COc1ccc(Nc2nc(SCC(C)C)nc(-c3ccc(F)cc3)c2C#N)cc1`, the growth in the test on NCI-H23 lung was 79.1%; in the test with NCI-H226 lung it was 75.1%; in the test on NCI-H322M lung, 97%; with HOP-62 NSCLC it was 73.8%; in the test with NCI-H460 lung it was 52.4%; with HOP-92 NSCLC, 77.2%. Also, the growth with NCI-H522 lung was 35.5%; in the test with A549/ATCC NSCLC it was 62.5%; in the test with 786-0 renal it was 60.8%; in the test on COLO 205 colon it was 72.4%.

Consider `C#C[C@@]1(O)[C@@H](CO)O[C@@H](n2cnc3c(-c4ccccc4)ncnc32)[C@@H]1O`, for which the growth was 101% in the test with NCI-H23 lung; 104% with NCI-H226 lung; 104% in the test with NCI-H322M lung; 110% in the test on HOP-62 NSCLC; 112% with NCI-H460 lung; 105% in the test with HOP-92 NSCLC. In addition, the growth was 94.8% in the test with NCI-H522 lung, 94.1% with A549/ATCC NSCLC, 98.8% with 786-0 renal and 109% in the test with COLO 205 colon.

Turning to `O=C(Nc1cccc(-c2cccc(F)c2)c1)C1CCN(Cc2cccc3cccnc23)CC1`, the growth in the test on NCI-H23 lung is 69.2%; in the test on NCI-H226 lung it was 71.5%; with NCI-H322M lung, 78.2%; with HOP-62 NSCLC it was 63.8%; with NCI-H460 lung, 37%; with HOP-92 NSCLC it was 44.2%. The growth was 47.3% in the test on NCI-H522 lung, 71.9% with A549/ATCC NSCLC, 47.5% with 786-0 renal and -81% (active) in the test with COLO 205 colon.

On to `COc1ccc(C2N(c3cc(OC)c(OC)c(OC)c3)C(=O)C2(F)F)cc1F` (stereo not given), for which the growth in the test on NCI-H23 lung was 37.9%; in the test on NCI-H226 lung, 75.5%; in the test on NCI-H322M lung, 91.2%; in the test with HOP-62 NSCLC, 38.4%; in the test on NCI-H460 lung, 27.2%; with HOP-92 NSCLC, 60.8%. In addition, the growth with NCI-H522 lung was 17.5%; with A549/ATCC NSCLC it was 48.6%; in the test with 786-0 renal, 75.3%; in the test on COLO 205 colon it was 16.3%.

With `C=C(C)[C@@H]1CC[C@]2(C(=O)OCCOCCOCC[P+](c3ccccc3)(c3ccccc3)c3ccccc3)CC[C@]3(C)[C@H](CC[C@@H]4[C@@]5(C)CC[C@H](C)C(C)(C)[C@@H]5CC[C@]43C)[C@@H]12`, the growth in the test with NCI-H23 lung is -80% (active); in the test with NCI-H226 lung, -70.9% (active); in the test on NCI-H322M lung it was -98.1% (active); with HOP-62 NSCLC, -79.5% (active); with NCI-H460 lung it was -78% (active); in the test with HOP-92 NSCLC it was -83.3% (active). Moreover, the growth in the test on NCI-H522 lung was -80.6% (active); in the test on A549/ATCC NSCLC it was -83.7% (active); in the test with 786-0 renal, -83.3% (active); with COLO 205 colon, -82.2% (active).

As for `Cc1cnc(SCc2ccc(Cl)cc2)[nH]c1=S`, the growth in the test on NCI-H23 lung was 94.8%; in the test on NCI-H226 lung, 111%; in the test on NCI-H322M lung, 89.5%; with HOP-62 NSCLC, 94.2%; in the test with NCI-H460 lung, 113%; in the test on HOP-92 NSCLC, 105%. In addition, the growth with NCI-H522 lung is 78.7%; with A549/ATCC NSCLC, 94.4%; with 786-0 renal, 92.8%; in the test on COLO 205 colon it was 121%.

As for `N#Cc1c(-c2ccc(F)cc2)nc(N=Nc2c(O)[nH]c3ccc(Cl)cc23)nc1N1CCOCC1`, the growth in the test on NCI-H23 lung is 37.4%; in the test on NCI-H226 lung, 10.5%; with NCI-H322M lung, 46.9%; with HOP-62 NSCLC, 11.6%; in the test with NCI-H460 lung, 51.8%; in the test on HOP-92 NSCLC, -9.97% (active). Besides, the growth was 53.4% with NCI-H522 lung, 23.8% with A549/ATCC NSCLC, 17% with 786-0 renal and 65.5% in the test on COLO 205 colon.

As for `Cc1ccc(C(=O)O)o1`, the growth in the test with NCI-H23 lung is 100%; with NCI-H226 lung, 104%; in the test on NCI-H322M lung, 105%; in the test with HOP-62 NSCLC, 109%; in the test on NCI-H460 lung, 108%; in the test on HOP-92 NSCLC, 89.9%. The growth in the test on NCI-H522 lung is 87%; in the test on A549/ATCC NSCLC it was 93.1%; in the test on 786-0 renal, 97.1%; in the test with COLO 205 colon it was 107%.

For `CC(=O)Nc1c(C(=O)Nc2ccccc2)sc2nc3c(cc12)C(OC(C)=O)CCC3` (stereo not given), the growth is 98% in the test with NCI-H23 lung; 92.9% in the test on NCI-H226 lung; 99% with NCI-H322M lung; 97.1% in the test on HOP-62 NSCLC; 108% in the test on NCI-H460 lung; 86.9% in the test with HOP-92 NSCLC. The growth was 74.4% with NCI-H522 lung, 94.2% in the test on A549/ATCC NSCLC, 71.7% with 786-0 renal and 110% in the test on COLO 205 colon.

Regarding `COc1ccc(-c2[nH]c3ccc(OC)cc3c2C=C(C#N)C#N)cc1`, the growth is 32.9% with NCI-H23 lung; 59.7% in the test on NCI-H226 lung; 58.8% in the test with NCI-H322M lung; 32.5% with HOP-62 NSCLC; 17.2% in the test on NCI-H460 lung; 20.3% in the test on HOP-92 NSCLC. The growth with NCI-H522 lung is -8.75% (active); in the test on A549/ATCC NSCLC it was 32.5%; in the test on 786-0 renal, 28.9%; in the test with COLO 205 colon, 5.59% (active).

On to `COc1ccc(C(C)c2cc(OC)c(OC)c(OC)c2)cc1` (stereo not given), for which the growth in the test on NCI-H23 lung was 28.9%; in the test on NCI-H226 lung, 80.2%; with NCI-H322M lung, 44.6%; in the test with HOP-62 NSCLC, 35.4%; with NCI-H460 lung it was 4.97% (active); with HOP-92 NSCLC, 49%. In addition, the growth is 9.34% (active) with NCI-H522 lung, 18.6% in the test with A549/ATCC NSCLC, 22.6% with 786-0 renal and -15.2% (active) in the test on COLO 205 colon.

Take `CC1CCN(CCCCCOc2ccc3oc4ccccc4c(=O)c3c2)CC1`: the growth is 75.6% in the test on NCI-H23 lung; 90.6% with NCI-H226 lung; 78.7% in the test with NCI-H322M lung; 98.6% in the test on HOP-62 NSCLC; 81.8% in the test on NCI-H460 lung; 83.7% with HOP-92 NSCLC. Further, the growth was 76.2% in the test on NCI-H522 lung, 73.5% in the test on A549/ATCC NSCLC, 75.7% in the test with 786-0 renal and 58.5% in the test with COLO 205 colon.
